Results: PubChem BioAssay (NCATS)
Inconclusive results are not listed. Values without a mark were called inactive. Active and inactive are the calls of the source. Calls follow the shape of the dose curve; as a rule, active = well fitted cell-killing curve with a large enough effect; inconclusive = small, poorly fitted or top-dose-only effect, or effect the other way; inactive = no such curve, though single readings can be large or run the other way.

assay: Quantitative High-Throughput drug screen in 47 multiple myeloma cell lines against the NCATS MIPE library collection: AMO1_DSMZ cell viability assay (AID 1918927; also: nearly all actives have a fitted effect of over 30% in size;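 as to viability, % of DMSO: 100% = DMSO only wells and 0% = cell-free media only wells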); conditions: AMO1 myeloma cells viability, CellTiter-Glo ATP luminescence, 48 h; series mostly up to 45.8 µM; viability, % of DMSO: at the top concentration
How it was run: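 qHTS of the MIPE 4.0 collection: 500 myeloma cells/well, 48 h drug exposure at 37C in 5% CO2, then CellTiter-Glo for 5 min at room temperature before luminescence reading.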
Potency is read from the fitted curve at half-maximal effect.

| SMILES | viability, % of DMSO | Potency |
| --- | --- | --- |
| CC[C@H]1OC(=O)[C@H](C)C(=O)[C@H](C)[C@@H](O[C@H]2O[C@H](C)C[C@H](N(C)C)[C@@H]2O)[C@](C)(OC)C[C@@H](C)C(=O)[C@H](C)[C@H]2N(CCCCn3cnc(-c4cccnc4)c3)C(=O)O[C@]12C | 108% |  |
| COc1ccc(-c2oc3c(CC=C(C)C)c(OC4O[C@H](CO)[C@@H](O)[C@H](O)[C@@H]4O)cc(O)c3c(=O)c2OC2O[C@@H](C)[C@H](O)[C@@H](O)[C@@H]2O)cc1 (stereo partly specified) |  | 8.33 µM (active) |
| CC[C@@H]1C=C(C)C[C@H](C)C[C@H](OC)[C@H]2O[C@@](O)(C(=O)C(=O)N3CCCC[C@@H]3C(=O)O[C@H](C(C)=C[C@@H]3CC[C@H](Cl)[C@H](OC)C3)[C@H](C)[C@@H](O)CC1=O)[C@H](C)C[C@H]2OC |  | 9.35 µM (active) |
| CC[C@H]1OC(=O)[C@H](C)[C@@H](O[C@H]2C[C@@](C)(OC)[C@@H](O)[C@H](C)O2)[C@H](C)[C@@H](O[C@@H]2O[C@H](C)C[C@H](N(C)C)[C@@H]2O)[C@](C)(O)C[C@@H](C)CN(C)[C@H](C)[C@@H](O)[C@]1(C)O | 144% |  |
| C=C1C(=O)OC2C=C(C)CCC=C(C)CCC12 (stereo unspecified) |  | 18.7 µM (active) |
| NC[C@@H]1O[C@@H](O[C@H]2[C@@H](O)[C@H](O[C@@H]3[C@@H](O)[C@@H](N)C[C@H](N)[C@H]3O[C@H]3O[C@H](CN)[C@@H](O)[C@@H](O)[C@H]3N)O[C@H]2CO)[C@H](N)[C@@H](O)[C@@H]1O | 123% |  |
| Clc1ccc(CCC(Cn2ccnc2)Sc2c(Cl)cccc2Cl)cc1 (stereo unspecified) |  | 14.8 µM (active) |
| CNC(=O)c1ccccc1Sc1ccc2c(C=Cc3ccccn3)n[nH]c2c1 |  | 2.64 µM (active) |
| CCN(CC)CCOc1ccc(C(=C(Cl)c2ccccc2)c2ccccc2)cc1 |  | 18.7 µM (active) |
| COC(=O)C1=CO[C@@H](O)[C@@H]2C(CO)=CC[C@@H]12 |  | 18.7 µM (active) |
| O=C1NC(=O)C(=Cc2ccc3nccnc3c2)S1 | 134% [at 23.2 µM] |  |
| CC=CCC=CCCC(=O)[C@H]1O[C@@H]1C(N)=O |  | 20.9 µM (active) |
| Nc1ncnc2c1ncn2[C@@H]1O[C@H](CO)C[C@@H]1O | 99.6% |  |
| Cc1cc(OCCCc2c(C(=O)O)n(Cc3cccnc3)c3c(-c4c(COc5ccc(N6CCN([S+](C)(=O)[O-])CC6)cc5)nn(C)c4C)cccc23)cc(C)c1Cl | 95.1% |  |
| CC(=NNC(=S)N1CCC1)c1ccccn1 |  | 0.001 µM (active) |
| Clc1ccc(COC(Cn2ccnc2)c2ccc(Cl)cc2Cl)cc1 (stereo unspecified) |  | 23.5 µM (active) |
| Clc1ccc(-c2nc3sccn3c2C=NOCc2ccc(Cl)c(Cl)c2)cc1 | 120% |  |
| CC=C(C)C(=O)O[C@H]1C(C)=C[C@]23C(=O)[C@@H](C=C(CO)[C@@H](O)[C@]12O)[C@H]1[C@@H](C[C@H]3C)C1(C)C |  | 18.7 µM (active) |
| O=c1c(-c2ccc(O)cc2)coc2cc(OC3O[C@H](CO)[C@H](O)[C@H](O)[C@H]3O)cc(O)c12 (stereo partly specified) | 102% |  |
| Nc1ncnc2c1ncn2[C@@H]1O[C@@H](CO)[C@H](O)[C@H]1O | 92.3% |  |
| C=CCc1ccc(O)c(-c2ccc(O)c(CC=C)c2)c1 |  | 23.5 µM (active) |
| CC(=Cc1ccccc1)C=C1SC(=S)N(CC(=O)O)C1=O | 128% |  |
| Cc1ccc([C@@H]2O[C@H](CO)[C@@H](O)[C@H](O)[C@@H]2O)cc1Cc1ccc(-c2ccc(F)cc2)s1 |  | 18.7 µM (active) |
| COCCCCC(=NOCCN)c1ccc(C(F)(F)F)cc1 | 101% |  |
| NC1=N[C@@]2(c3cc(NC(=O)c4ccc(F)cn4)ccc3F)COC[C@@H]2CS1 |  | 2.64 µM (active) |
| C[C@H]1[C@H](NC(=O)C(=NOC(C)(C)C(=O)O)c2csc(N)n2)C(=O)N1S(=O)(=O)O | 117% |  |
